Assay results: the supplement of paper PMC6555819

How the values were obtained:
Test in all cases: PBM binding z-score (relative to random genomic background probes); higher = stronger binding; sequences stand for … in GC…GCGATTGACAGCGTAGAATGAAGG
[1] = system: FXR:RXRa (NR concentration 270 nM, RXRa partner concentration 90 nM)
Summary of the method: (§1)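 Antibodies against each partner of ligand-free nuclear receptor dimers (one per run) detected binding on custom Agilent 4×180K protein-binding microarrays after 1 h incubation. The double-stranded probes had 34-nt variable regions carrying direct-repeat seeds, single-nucleotide variants, half-site ablations and random human genomic background sequences. Binding z-scores, from regression-normalized fluorescence, use the random background probes as reference.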

[2] = system: LXRa:RXRa (NR concentration 270 nM, RXRa partner concentration 90 nM)
Summary of the method: as §1

[3] = system: LXRa homodimer (NR concentration 270 nM)
Summary of the method: as §1

[4] = system: LXRb:RXRa (NR concentration 270 nM, RXRa partner concentration 90 nM)
Summary of the method: as §1

[5] = system: PPARa:RXRa (NR concentration 270 nM, RXRa partner concentration 90 nM)
Summary of the method: as §1

[6] = system: PPARg:RXRa (NR concentration 180 nM, RXRa partner concentration 90 nM)
Summary of the method: as §1

[7] = system: PPARg:RXRa 270nM:90nM, anti-RXR (NR concentration 270 nM, RXRa partner concentration 90 nM)
Summary of the method: as §1

[8] = system: PPARg:RXRa 30nM:10nM, anti-RXR (NR concentration 30 nM, RXRa partner concentration 10 nM)
Summary of the method: as §1

[9] = system: PPARg:RXRa 90nM:30nM, anti-RXR (NR concentration 90 nM, RXRa partner concentration 30 nM)
Summary of the method: as §1

[10] = system: PPARg:RXRa DBDmut IVT, anti-RXR (DBD mutation: RXRa K156A/R161A, NR concentration 270 nM, RXRa partner concentration 90 nM)
Summary of the method: as §1

[11] = system: PPARg:RXRa IVT, anti-PPARg (NR concentration 270 nM, RXRa partner concentration 90 nM)
Summary of the method: as §1

[12] = system: PPARg homodimer (NR concentration 180 nM)
Summary of the method: as §1

[13] = system: PXR:RXRa (NR concentration 270 nM, RXRa partner concentration 90 nM)
Summary of the method: as §1

[14] = system: PXR homodimer (NR concentration 270 nM)
Summary of the method: as §1

[15] = system: RARa:RXR (NR concentration 270 nM, RXRa partner concentration 90 nM)
Summary of the method: as §1

[16] = system: RARa homodimer (NR concentration 270 nM)
Summary of the method: as §1

[17] = system: RARb:RXRa (NR concentration 270 nM, RXRa partner concentration 90 nM)
Summary of the method: as §1

Sequence | PBM binding z-score [1] | PBM binding z-score [2] | PBM binding z-score [3] | PBM binding z-score [4] | PBM binding z-score [5] | PBM binding z-score [6] | PBM binding z-score [7] | PBM binding z-score [8] | PBM binding z-score [9] | PBM binding z-score [10] | PBM binding z-score [11] | PBM binding z-score [12] | PBM binding z-score [13] | PBM binding z-score [14] | PBM binding z-score [15] | PBM binding z-score [16] | PBM binding z-score [17]
CCGAGTAGGTTACGAGGGGGCAGTCAGTGCGAAT | 2.18 | 6.39 | 0.422 | 5.55 | 3.14 | 2.19 | 3.18 | 0.853 | 2.04 | 4.71 | 4.53 | 2.79 | 3.74 | 1.86 | 2.38 | 0.525 | 2.15
CCGAGTAGGTTAGGAGGGGGCATTCAGTGCGAAT | 2.47 | 4.27 | 1.19 | 5.24 | 2.86 | 1.74 | 2.65 | 1.44 | 2.24 | 3.01 | 4.36 | 2.59 | 4.53 | 6.27 | 2.88 | 0.952 | 2.06
CTATGTAGGTTAAGGGGGTGATTCAGTTTGAAAG | 1.52 | 1.98 | 0.79 | 3.83 | 4.69 | 7.43 | 6.74 | 4.44 | 6.29 | 7.48 | 7.27 | 2.45 | 2.49 | 2.65 | 2.41 | 1.25 | 2.34
TCGAGTAGGTTCCGGGGGCATTCAGGGATGAAGA | 2.36 | 1.8 | 0.316 | 4.06 | 2.5 | 0.485 | 2.22 | 1.38 | 2.24 | 1.44 | 2.23 | 1.05 | 2.68 | 1.13 | 1.96 | -0.469 | 1.17
CTATGTAGGATAAGGGGGTCATTCAGTTTGAAAG | 4.36 | 4.48 | 2.61 | 5.97 | 5.61 | 5.71 | 5.95 | 3.41 | 5.43 | 4.4 | 5.24 | 3.61 | 5.75 | 11.1 | 5.73 | 2.91 | 3.27
TCGAGTAGGTTACGGGGGCATTCGGGGATGAAGA | 3.14 | 3.56 | 0.662 | 5.09 | 4.28 | 6.03 | 5.81 | 3.14 | 4.8 | 5.16 | 5.85 | 3.02 | 3.55 | 2 | 3.36 | 0.243 | 2.54
TCGAGTAGGTTACGGGCGCATTCAGGGATGAAGA | 0.124 | 0.321 | -0.293 | -0.159 | 1.4 | 1.17 | 1.62 | 1.11 | 1.36 | 2.38 | 2.9 | 0.541 | -0.126 | -0.432 | 0.353 | -0.39 | 0.68
TCGAGTAGGTTACGGGGGCAATCAGGGATGAAGA | 1.97 | 2.28 | 0.238 | 4.49 | 4.14 | 6.62 | 5.6 | 3.37 | 4.85 | 4.86 | 6.27 | 1.35 | 2.64 | 0.755 | 2.99 | -0.0158 | 2.43
CCGAGTAGGTGACGAGGGGGCATTCAGTGCGAAT | 1.24 | 3.03 | 0.595 | 4.26 | 3.3 | 2.94 | 3.3 | 0.701 | 2.23 | 5.58 | 5.86 | 1.39 | 4.21 | 5.4 | 2.76 | 0.823 | 1.75
CTATCTAGGTTAAGGGGGTCATTCAGTTTGAAAG | 5.03 | 4.71 | 2.63 | 6.25 | 5.95 | 8.5 | 7.76 | 6.25 | 7.89 | 7.65 | 7.5 | 4.89 | 6 | 13.2 | 6.07 | 2.58 | 3.68
CCGAGTAGGTTACGAGGGGGAATTCAGTGCGAAT | 0.932 | 1.98 | 0.178 | 3.04 | 2.28 | 1.76 | 2.55 | 0.623 | 1.37 | 4.48 | 4.06 | 0.811 | 1.55 | 0.309 | 1.23 | 0.123 | 1.26
CTATGTAGGTTAAGGGGGTCATGCAGTTTGAAAG | 5.42 | 4.98 | 1.95 | 6.22 | 6.35 | 9.11 | 8 | 6.71 | 8.07 | 7.51 | 7.75 | 4.7 | 5.74 | 8.41 | 6 | 1.78 | 3.79
CCGTGTAGGTTACGAGGGGGCATTCAGTGCGAAT | 2.88 | 7.45 | 2.37 | 6.73 | 3.56 | 2.16 | 3.34 | 1.52 | 2.52 | 3.52 | 4.85 | 2.84 | 5.31 | 7.2 | 3.23 | 1.33 | 2.47
CTATTTAGGTTAAGGGGGTCATTCAGTTTGAAAG | 4.85 | 4.88 | 2.76 | 6.33 | 5.72 | 7.22 | 7.14 | 4.74 | 6.89 | 6.86 | 6.59 | 5.85 | 5.9 | 12.3 | 5.84 | 2.72 | 3.71
CTATGTAGGTTCAGGGGGTCATTCAGTTTGAAAG | 5.43 | 5.56 | 4.57 | 6.31 | 5.86 | 5.72 | 6.22 | 3.18 | 5.1 | 3.32 | 4.65 | 3.3 | 6.29 | 10.6 | 6.89 | 2.03 | 3.59
CTATGTAGGTTAAGGGGGCCATTCAGTTTGAAAG | 1.41 | 1.83 | 0.578 | 4.2 | 4.65 | 7 | 6.86 | 4.73 | 6.88 | 7.13 | 7.17 | 1.77 | 2.69 | 3.67 | 2.17 | 0.379 | 1.94
TCGAGTAGGTTACGGGGGCATACAGGGATGAAGA | 2.72 | 2.52 | 0.664 | 4.86 | 4.48 | 6.1 | 5.69 | 3.56 | 5.05 | 5.24 | 5.71 | 3.33 | 2.97 | 1.54 | 3.27 | 0.305 | 2.65
CTATGTAGGTTAAGGCGGTCATTCAGTTTGAAAG | 1.17 | 2.21 | 1.95 | 1.37 | 3.24 | 4.29 | 4.25 | 1.38 | 3.3 | 6.74 | 6.69 | 0.855 | 1.37 | 2.41 | 0.782 | -0.289 | 1.62
TCGAGTAGGTTACGGGAGCATTCAGGGATGAAGA | 0.293 | 0.0567 | -0.651 | 0.0342 | 1.82 | 1.59 | 2.09 | 1.25 | 1.7 | 2.84 | 3.32 | -0.122 | 0.0708 | -0.797 | 0.667 | -0.752 | 0.692
CTATGTAGATTAAGGGGGTCATTCAGTTTGAAAG | 4.51 | 4.72 | 3.33 | 6.12 | 5.52 | 4.29 | 5.06 | 2.72 | 4.53 | 3.6 | 4.97 | 4.49 | 5.56 | 10.4 | 5.56 | 3.01 | 3.42
TCGAGTAGGTTACGGGGGCAGTCAGGGATGAAGA | 2.28 | 2.27 | 0.393 | 4.55 | 3.63 | 4.99 | 5.02 | 2.93 | 4.41 | 5 | 5.6 | 2.04 | 2.33 | 1.2 | 2.43 | 0.156 | 2.36
CCGAGTAGGTTACGAGGGGACATTCAGTGCGAAT | 1.08 | 5.68 | 0.00926 | 3.05 | 1.68 | 2.07 | 2.15 | 0.304 | 1.13 | 4.84 | 4.14 | 1.04 | 2.82 | 2.23 | 0.995 | 0.101 | 1.42
CCGAGTAGGTTACGAGGGGGTATTCAGTGCGAAT | 1.23 | 5.34 | 0.455 | 4.28 | 2.87 | 1.8 | 3.05 | 1.22 | 1.9 | 4.05 | 4.17 | 1.24 | 2.91 | 0.693 | 1.99 | 0.377 | 1.51
CTGTGTAGGTTAAGGGGGTCATTCAGTTTGAAAG | 5.15 | 4.93 | 3.47 | 6.55 | 5.67 | 6.19 | 6.47 | 4.23 | 5.78 | 5.16 | 6.16 | 3.62 | 5.84 | 10.9 | 5.48 | 2.01 | 3.67
TCGAGTAGGTTACGCGGGCATTCAGGGATGAAGA | 0.576 | 0.477 | -0.0246 | -0.00737 | 1.49 | 1.38 | 1.88 | 1.46 | 1.79 | 2.91 | 3.32 | 0.356 |  | -0.508 | 0.641 | -0.865 | 0.946
CTATGTAGGTTAAGGGGGTTATTCAGTTTGAAAG | 2.37 | 2.74 | 1.14 | 5.09 | 5.34 | 7.83 | 7.16 | 5.05 | 7.12 | 6.94 | 7.29 | 2.61 | 3.46 | 5.03 |  | 1.62 | 2.24
CTATGTAGGTTAAAGGGGTCATTCAGTTTGAAAG | 6.38 | 5.21 | 4.18 | 5.82 | 6.43 | 9.57 | 8.21 | 7.05 | 8.61 | 7.95 | 7.63 | 7.13 |  | 13 |  | 1.99 | 3.87
TCGAGTAGGTTACGGGGTCATTCAGGGATGAAGA | 6.23 | 5.46 | 1.76 | 5.33 | 6.21 | 8.14 | 6.68 | 4.18 | 5.91 | 5.23 | 6.24 | 2.46 |  | 2.57 |  | 0.377 | 3.87
CCGAGTAGGTTCCGAGGGGGCATTCAGTGCGAAT | 0.618 | 1.8 | 1.32 | 4.15 | 2.04 | -0.00423 | 1.42 | 0.548 | 0.958 | 1.28 | 2.13 | 1.1 |  | 6.61 | 2.14 | 0.637 | 1.3
CCGAGTAGGTTACGAGGGGGCATTCGGTGCGAAT | 1.7 | 7.08 | 1.42 | 6.21 | 3.53 | 2.41 | 3.16 | 0.729 | 2.56 | 3.74 | 4.36 | 1.85 | 4.83 | 4.05 | 2.98 | 0.224 | 2.22
